Results taken from the supplement of paper PMC13380429.

Test system: Vero E6 infected with SARS-CoV-2
Experiment: inhibition of SARS-CoV-2 cytopathic effect; higher = more antiviral protection, active = above 15
Conditions: 48 h

Measured: inhibition of SARS-CoV-2 cytopathic effect

Cc1cc(C)c(NC(=O)C2CC3CCC2C3)c(C)c1 (stereo not given)
inactive: 1 nM -1.62% | 8.33 nM -1.21% | 100 nM -3.03% | 833.33 nM -0.39% | 10000 nM 2.61%

O=C([O-])C(O)[C@H](O)[C@@H](O)[C@H](O)[C@H](O)CO.O=C([O-])C(O)[C@H](O)[C@@H](O)[C@H](O)[C@H](O)CO.[Ca+2] (stereo not given in full) [calcium-gluceptate]
inactive: 1 nM -7.86% | 8.33 nM -1.7% | 100 nM -4.55% | 833.33 nM -3.31% | 10000 nM -3.66%

CC(=N)NCc1cccc(CN)c1
inactive: 1 nM 0.8% | 8.33 nM -0.79% | 100 nM -0.18% | 833.33 nM 1.65% | 10000 nM 0.53%

COc1ccccc1C(=O)Nc1cccc(NC(=O)c2cccc(C)c2)c1
inactive: 1 nM 1.89% | 8.33 nM 2.12% | 100 nM 2.82% | 833.33 nM 0.39% | 10000 nM 1.77%
